Assay results published in article PMC5540273 (PLoS ONE, 2017).

Assays:
Settings in all cases: concentration: 1 μM, replicates: in singlicate; n = 1
CAMK1 = test system: CAMK1
CAMK2A = test system: CAMK2A
CAMK2B = test system: CAMK2B
CAMK2D = test system: CAMK2D
CAMK2G = test system: CAMK2G
CAMK4 = test system: CAMK4
CAMKK1 = test system: CAMKK1
CAMKK2 = test system: CAMKK2
CASK = test system: CASK
CDC2L1 = test system: T1, CDC2L1
T1 construct: gene CDK11B
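Also: KINOMEscan kinase panel screen.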

SMILES	%Inh (CAMK1) [%]	%Inh (CAMK2A) [%]	%Inh (CAMK2B) [%]	%Inh (CAMK2D) [%]	%Inh (CAMK2G) [%]	%Inh (CAMK4) [%]	%Inh (CAMKK1) [%]	%Inh (CAMKK2) [%]	%Inh (CASK) [%]	%Inh (CDC2L1) [%]
Nc1ncnc2scc(-c3ccc(NC(=O)Cc4cc(F)ccc4F)cc3)c12.O=C(O)C(F)(F)F [SB-731254-M]	16	0	0	10	5	0	17	12	21	11
Cl.N#CCc1ccc(Nc2nccc(Nc3ccc(Oc4ccccc4)cc3)n2)cc1 [GW639905]	10	0	0	0	0	0	0	0	8	0
COc1cccc(NC(=O)NCCNc2ccnc(Nc3ccc(F)cc3)n2)c1 [GSK1379879]	7	0	0	0	14	0	13	3	0	0
Cc1ccc(NC(=O)c2ccnc(N3CCCCC3)c2)cc1-c1ccc(C(=O)NCC2CC2)cc1 [GW775610]	0	0	0	0	0	10	0	0	0	6
Cl.Cl.NC(CNC(=O)c1cc(Br)c(-c2ccnc3[nH]ccc23)s1)c1ccccc1 (centres unmarked) [GSK1322949]	42	45	39	38	48	0	8	29	38	0
COc1ccc(C)c(Nc2ccnc(Nc3ccc(-c4cnc[nH]4)cc3)n2)c1.Cl [GW784041]	17	0	1	22	0	30	19	0	0	8
CSc1ccc(NC2=C(c3ccc(Cl)cc3)C(=O)NC2=O)cc1 [SB-317658]	19	4	0	18	1	12	0	0	0	0
O=C(Nc1n[nH]c2nc(-c3cccc(O)c3)ccc12)C1CC1 [SB-711805]	0	0	0	0	0	0	0	0	0	0
NCCC(NC(=O)c1cc(Br)c(-c2ccnc3[nH]ccc23)s1)c1ccccc1.O=C(O)C(F)(F)F.O=C(O)C(F)(F)F (centres unmarked) [GSK1307810]	43	34	0	29	26	0	5	9	27	0
Cc1ccc(Nc2ccnc(Nc3ccc(C)c(F)c3)n2)cc1O.Cl [GW582868]	1	96.6	95.3	0	0	0	0	0	13	0
Cc1cc(-c2c(-c3ccc(F)cc3)ncn2CCCN2CCOCC2)nc(N)n1 [SB-222517]	17	0	30	0	8	13	25	0	33	0
Cn1cc(-c2ccc3c(c2)CCN3C(=O)Cc2cc(F)cc(F)c2F)c2c(N)ncnc21 [GSK2634140]	15	0	0	0	11	0	27	1	3	0
COc1cc(Nc2nccc(N3CCC(NC(=O)Nc4ccc5c(c4)OCO5)C3)n2)cc(OC)c1OC (centres unmarked) [GSK1379766]	28	0	0	14	28	0	21	24	4	0
N#Cc1cnc2cc(-c3cnc(CNCCN4CCOCC4)s3)ccc2c1Nc1ccc(Oc2ccccc2)cc1 [GW664114]	22	0	0	21	0	0	48	3	15	0
CN(C)CCNS(=O)(=O)c1ccc(-c2ccnc3[nH]ccc23)cc1 [GSK977620]	50	0	0	0	5	57	0	0	3	0
O=C(Nc1n[nH]c2cc(-c3cccs3)ccc12)C1CC1 [SB-731284]	11	0	0	0	0	0	17	0	49	0
Nc1ncc(-c2ccc3nccc(-c4ccncc4)c3c2)cc1S(=O)(=O)N1CCCCC1 [GSK1693850]	18	4	0	0	14	0	24	33	24	0
O=C(Nc1n[nH]c2nc(-c3ccccc3)ccc12)C1CC1 [SB-708999]	3	0	0	100	17	0	6	13	14	0
CC(C)NCC(Cc1ccccc1)NC(=O)c1cc(Br)c(-c2ccnc3[nH]ccc23)s1.Cl.Cl (centres unmarked) [GSK1383281]	34	0	0	15	15	29	33	19	0	0
Fc1cc(Cl)ccc1Nc1ccnc2cc(-c3ccc(CN4CCSCC4)o3)ccc12 [GW560106]	21	0	0	5	17	0	25	21	0	0
COc1cccc(-c2nc(-c3ccccc3)[nH]c2-c2ccncc2)c1 [SB-610250]	1	0	0	0	2	0	0	0	15	0
Cc1ccc(C)c(NC(=O)Nc2ccc(C)c(-c3ccc(C(=O)Nc4ccncc4)cc3)c2)c1 [GSK1398473]	8	0	0	0	25	0	12	27	0	0

SMILES	%Inh (CAMK1) [%]	%Inh (CAMK2A) [%]	%Inh (CAMK2B) [%]	%Inh (CAMK2D) [%]	%Inh (CAMK2G) [%]	%Inh (CAMK4) [%]	%Inh (CAMKK1) [%]	%Inh (CAMKK2) [%]	%Inh (CASK) [%]	%Inh (CDC2L1) [%]
Cc1cccc(Nc2nc(NCCN)ncc2C(N)=O)c1 [GSK1292139]	59	0	0	14	27	0	18	28	13	0
Cc1cc(-c2ccnc(Nc3cccc(C#N)c3)n2)cc(C)c1O [GSK1440913]	24	13	11	31	39	0	24	30	0	41
COC(=O)Nc1nc2ccc(Oc3ccc(CC(=O)Nc4cc(C(F)(F)F)ccc4F)cc3)cc2[nH]1 [GW680903]	2	0	0	1	12	0	0	9	0	0
COC(=O)Nc1nc2ccc(Oc3ccc(NC(=O)Nc4cc(C(F)(F)F)ccc4F)cc3)cc2[nH]1.Cl [GW654607]	2	0	0	0	15	0	6	6	12	0
COc1cccc(C2=C(Nc3cccc(O)c3)C(=O)NC2=O)c1 [SB-390771]	4	17	0	25	34	0	15	28	28	0
CCn1cnc2c(NCc3ccccc3)ncnc21 [SKF-96418]	0	0	0	0	0	7	0	1	25	0
CN1CCN(Cc2ccc(NC(=O)Nc3ccc(N(C)c4ccnc(Nc5ccc(CS(C)(=O)=O)cc5)n4)cc3)cc2)CC1.Cl [GW827654]	28	0	0	9	15	0	95.4	28	3	33
CC(=O)Nc1cn2nc(Oc3cccc(NC(=O)c4cccc(C(F)(F)F)c4)c3)ccc2n1	19	0	15	1	0	0	0	0	17	7
CC(C)c1nc(-c2cccc(NS(=O)(=O)c3c(F)cccc3F)c2)c(-c2ccnc(Nc3ccc(N4CCOCC4)nc3)n2)s1.Cl [GSK1723980]	47	0	0	2	10	0	14	6	92.1	0
CC(C)c1nc(-c2ccc(F)c(NS(=O)(=O)c3c(F)cccc3F)c2)c(-c2ccnc(Nc3ccc(N4CCOCC4)nc3)n2)s1 [GSK1804250]	54	0	0	7	27	0	17	21	0	0
c1ccc(Oc2ccc(Nc3ccnc4cc(-c5ccc(CN6CCCCC6)o5)ccc34)cc2)nc1 [GW567143]	28	0	0	0	0	0	0	0	49	0
N#CC1(c2cccc(C(=O)Nc3cccc(Oc4ccc5nc(NC(=O)C6CC6)sc5n4)c3)c2)CC1	0	29	26	20	100	2	9	99.6	16	0
COc1cccc(CC(=O)N2CCc3cc(-c4cn(C)c5ncnc(N)c45)ccc32)c1 [GSK2608899]	16	0	0	15	27	13	7	9	16	1
O=C1NC(=O)C(c2ccccc2Cl)=C1Nc1cccc(Cl)c1 [SB-342409]	0	10	0	43	19	47	21	0	39	0
Cc1ccc(NC(=O)c2ccc(Cl)c(Cl)c2)cc1-c1ccc(C(=O)Nc2ccncc2)cc1 [GSK1398460]	27	0	0	7	0	9	0	4	0	2
O=C(O)C(F)(F)F.O=c1[nH]ccc2nc(N[C@@H]3CCNC3)nc(Nc3cc(Cl)cc(Cl)c3)c12 [GSK2188764]	84	71	37	60	57	95.9	75	46	19	1
Cc1ccc(-c2ccc3occ(-c4ccc(S(C)=O)cc4)c3c2)nn1 (centres unmarked)	0	0	0	7	0	18	11	20	0	0
CN(C)c1ncnc2nc[nH]c12 [SKF-31736]	0	12	0	29	29	0	15	25	41	0
CC(C)(C)c1ccc(C(=O)Nc2cn3cc(-n4ccnc4)ccc3n2)cc1	32	18	0	0	12	0	6	7	8	3
O=C(Nc1c(F)cccc1F)c1cc(C(=O)c2ccccc2F)c[nH]1 [GSK1326180]	17	2	0	1	8	5	0	0	3	0
CN(C)CCOc1ccc(-c2cc(-c3ccc(Cl)c(O)c3)c(-c3ccncc3)[nH]2)cc1.Cl.Cl [SB-684387]	24	0	0	13	19	0	25	21	17	0
COc1cc(Nc2nccc(N3CCC(NS(=O)(=O)c4ccc(NC(C)=O)cc4)CC3)n2)cc(OC)c1OC [GSK1379825]	37	0	0	7	12	0	23	8	19	0

SMILES	%Inh (CAMK1) [%]	%Inh (CAMK2A) [%]	%Inh (CAMK2B) [%]	%Inh (CAMK2D) [%]	%Inh (CAMK2G) [%]	%Inh (CAMK4) [%]	%Inh (CAMKK1) [%]	%Inh (CAMKK2) [%]	%Inh (CASK) [%]	%Inh (CDC2L1) [%]
CN(c1ccc2c(c1)nc(NCc1ccccc1)n2C)c1ccnc(Nc2ccc(CS(C)(=O)=O)cc2)n1.Cl [GW811603]	0	0	0	0	0	0	14	0	0	94.2
COc1cc(Nc2ccnc3cc(-c4ccncc4)ccc23)cc(OC)c1OC.Cl [GW494610]	20	0	0	0	7	0	7	0	15	0
Cl.O=C(Nc1ccc(Oc2ccc3[nH]c(NC(=O)c4ccco4)nc3c2)cc1)Nc1cc(C(F)(F)F)ccc1F [GW683134]	0	0	0	0	0	0	0	0	50	0
O=C(O)C(F)(F)F.O=c1[nH]ccc2nc(N[C@@H]3CCNC3)nc(Nc3ccc4c(c3)S(=O)(=O)CC4)c12 [GSK2181306]	82	59	23	55	52	98.5	92.1	40	15	0
CCOc1nccc(-c2c(-c3ccc(F)cc3)ncn2C2CCNCC2)n1 [SB-249175]	0	0	0	0	0	11	1	15	0	3
Cc1ccc(O)cc1Nc1ccnc2ccc(C(C)(C)C)cc12 [GW856805]	45	7	10	18	22	0	3	26	25	12
Nc1ncc(-c2cn[nH]c2)c2scc(-c3ccc4c(c3)CCN4C(=O)Cc3ccccc3)c12 [GSK2593067]	33	0	0	0	18	0	56	8	13	0
CN(c1ccc(F)c(NC(=O)c2cccc(OC(C)(C)C#N)c2Cl)c1)c1ccc2nc(NC(=O)C3CC3)sc2n1	0	1	0	0	8	0	10	0	0	0
O=C(Nc1n[nH]c2nc(-c3ccccc3O)ccc12)C1CC1 [SB-711880]	0	0	0	0	0	0	3	0	13	0
Nc1cccc(-c2ccc3c(N)n[nH]c3c2)c1 [GSK2193613]	29	0	0	11	26	0	2	13	13	7
Cn1cc(-c2ccc3c(c2)CCN3C(=O)Cc2cc(F)cc(C(F)(F)F)c2)c2c(N)ncnc21 [GSK2635225]	5	0	0	0	12	0	0	8	2	5
CCn1c(-c2nonc2N)nc2c(-c3ccccc3)ncc(OCCCN)c21.O=C(O)C(F)(F)F.O=C(O)C(F)(F)F [GSK260205]	7	0	0	14	14	8	0	0	1	0
Cc1ccc(NC(=O)c2cccc(N3CCCCC3)c2)cc1-c1ccc(C(=O)NCC2CC2)cc1 [GSK1917008]	9	0	0	0	21	1	26	11	18	22
CN(c1ccc(NC(=O)N2CCN(CCCN3CCOCC3)CC2)cc1)c1ccnc(Nc2ccc(CS(C)(=O)=O)cc2)n1.Cl [GW830899]	0	0	0	1	0	0	19	0	0	2
CCNC(=O)/C=C/c1n[nH]c2cc(Sc3ccccc3C(=O)NC)ccc12	7	0	0	17	27	0	10	33	40	10
Cc1ccccc1CC(=O)N1CCc2cc(-c3cn(C)c4ncnc(N)c34)ccc21 [GSK2603346]	16	0	0	0	5	5	0	0	0	0
CCNc1nccc(-c2c(-c3ccc(F)cc3)ncn2C2CCN(C)CC2)n1	0	18	0	16	8	0	12	9	0	7
CN(c1ccc(NC(=O)Nc2cccc(Cl)c2)cc1)c1ccnc(N)n1.Cl [GW830707]	2	0	0	10	8	14	0	14	7	0
Cc1cccc(Nc2nc(N[C@H]3CCCC[C@H]3N)ncc2C(N)=O)c1.Cl [GSK986310]	54	0	0	16	33	72	22	26	56	0
Cl.Cl.NCC(NC(=O)c1cc(-c2cccnc2)c(-c2ccnc3[nH]ccc23)s1)c1ccccc1 (centres unmarked) [GSK1323434]	32	0	0	8	14	0	14	24	30	0
Cc1nn2c(=O)cc(N3CCO[C@H](C)C3)nc2n1Cc1cccc(Cl)c1Cl [GSK2373693]	0	0	0	10	5	5	20	2	75	0
